Measured values published in PubChem BioAssay AID1304 (The Scripps Research Institute Molecular Screening Center, 2008).
“And” between values parts separate entries of the source, which are not always exact repeats. Identical values can stand only once. Out of some 220,000 compounds screened, about 800 (0.36%) were called active. Shown is part of a subset that was picked to be rich in actives. Values without a mark were called inactive. Cut-off read from the data, not from the text of the source: active = activation above about 33% (passing the limit was not always enough); inactive = the rest.

Each molecule was assayed against Neuropeptide Y receptor type 1 (Homo sapiens) (UniProt P25929) (assay: activation enhancers of human NPY-Y1 – cell-based, primary screen (AID 1304;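 note: cells stimulated with NPY at EC10 then isoproterenol at EC100; 0% = low agonist plus stimulus and 100% = saturating agonist plus stimulus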)). Conditions: NPY-Y1 expressing cells, potentiator/agonist activation; at 3.6 µM; stronger effect = higher value.
Sequence of Neuropeptide Y receptor type 1 (Homo sapiens) (P25929 whole entry, looked up): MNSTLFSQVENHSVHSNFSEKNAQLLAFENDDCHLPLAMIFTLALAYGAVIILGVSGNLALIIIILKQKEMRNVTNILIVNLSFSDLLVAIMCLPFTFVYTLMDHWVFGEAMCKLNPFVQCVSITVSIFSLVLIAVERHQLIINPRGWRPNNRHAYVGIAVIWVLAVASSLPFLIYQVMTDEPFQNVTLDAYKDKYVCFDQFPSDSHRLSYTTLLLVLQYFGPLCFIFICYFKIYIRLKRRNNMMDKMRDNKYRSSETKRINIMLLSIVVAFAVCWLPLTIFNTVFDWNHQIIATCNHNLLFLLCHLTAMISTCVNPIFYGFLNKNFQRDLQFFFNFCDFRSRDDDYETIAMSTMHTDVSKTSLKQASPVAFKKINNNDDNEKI
Work on `CCNS(=O)(=O)c1ccc(NC(=O)Nc2cccc(OC)c2)cc1` yielded an activation of 13.3%. `CC(=O)Nc1ccc(S(=O)(=O)NCCc2ccccc2)cc1` showed an activation of -20.2%. `COCCCNC(NC(=O)c1ccc(OC)cc1)C(Cl)(Cl)Cl` (stereo not drawn) was tested, and the activation was 15.6%. `CCc1ccc2nc(Nc3ncc(C(C)=O)c(C)n3)nc(C)c2c1` was tested, and the activation was 9.28%. In the case of `COC(=O)C1=C(C(=O)OC)C2(OC1c1ccc(Br)cc1)C(=O)c1ccccc1C2=O` (stereo not drawn), the activation is reported as 2.63%. Work on `CCOC(=O)c1[nH]ncc1CN1CCCC(C(=O)c2ccc(OC)cc2C)C1` (stereo not drawn) yielded an activation of -0.54%. `Cc1ccc(OCC(=O)c2cc(C)n(Cc3ccco3)c2C)c([N+](=O)[O-])n1` gave an activation of 1.91%. With `CCOC(=O)C1(S(=O)(=O)c2ccccc2)CCN(Cc2ccccc2)CC1` the activation was 3.32%. In the case of `COc1ccccc1OCCNCC(O)COc1cccc2[nH]c3ccccc3c12` (stereo not drawn), the activation is reported as 107% (active) and 106% (active). `Cc1ccc(NC(=O)CC(=O)Nc2ccc(C)cc2)cc1` was tested, and the activation was -0.47%. Work on `O=C(Nc1ccc(Cl)cn1)c1ccc2c(c1)OCCO2` yielded an activation of -6.11%. `CN(C)CCCN(C(=O)COc1ccccc1)c1nc2c(Cl)cccc2s1` was tested, and the activation was -13.9%. `Cc1nnc(SC(C(=O)c2ccccc2)c2ccccc2)[nH]c1=O` (stereo not drawn) showed an activation of -19.4%. `Cc1cccc(C)c1OCC(O)CN1CCCCC1` (stereo not drawn) showed an activation of 1.8%. `COc1ccc(/C=N/NC(=O)Nc2ccc3nsnc3c2)c(OC)c1` gave an activation of 7.9%. For `O=C(NC1CCN(Cc2ccccc2)CC1)c1ccc(Oc2cc(Cl)cc(Cl)c2)o1`, the activation was 2.83%. With `CN(c1ccccc1)S(=O)(=O)c1cccc(NC(=O)Cc2c(F)cccc2Cl)c1` the activation was -12%. `Cn1cnnc1SCC(=O)NNC(=O)COc1ccc(Br)cc1` gave an activation of -5.38%. For `CCSc1sc(CC)cc1C=O`, the activation was -2.95%. In the case of `COc1ccccc1C(c1nnnn1C(C)(C)C)N1CCN(Cc2ccccc2)CC1` (stereo not drawn), the activation is reported as -17.5%. In the case of `CSc1nc(-c2ccco2)nn1C(=O)c1ccccc1Cl`, the activation is reported as 56.1% (active). `Cc1ccc(NC(=O)Nc2cccc(C(F)(F)F)c2)nc1` gave an activation of 1.1%. For `O=C(CSc1nnc(-c2ccncc2)n1-c1ccc(Cl)cc1)Nc1ccc(C(=O)O)cc1`, the activation was -5%. For `Cc1ccccc1-n1nnc2c(=O)oc3ccccc3c21`, the activation was 65.8% (active). For `CCNS(=O)(=O)c1ccc(NC(=O)Nc2cccc(C(F)(F)F)c2)cc1`, the activation was 47.1% (active). Molecule `COCCNC(=O)/C(C#N)=C/c1nc(N(C)C)n(-c2ccc(F)cc2)c1Cl` has an activation of 0.95%. Molecule `Cc1cc(/C=C2/SC(=O)N(CC(=O)N3CCCC3)C2=O)ccc1N1CCOCC1` has an activation of 15.8%. In the case of `COc1ccc(C(=O)OCC(=O)NC(=O)CCSc2ccccc2)cc1`, the activation is reported as -33.3%. Work on `CCOc1ccc2c(=O)c(-c3ccc4c(c3)OCCCO4)c(C)oc2c1` yielded an activation of 2.42%. In the case of `O=C(Nc1cccc(S(=O)(=O)N2CCCCC2)c1)c1ccc2c(c1)OCO2`, the activation is reported as -8.28%. `O=C(N/N=C/c1ccc([N+](=O)[O-])o1)c1cccc(S(=O)(=O)N2CCOCC2)c1` showed an activation of -11.9%. For `COc1cccc2sc(N(CCCN(C)C)C(=O)C(c3ccccc3)c3ccccc3)nc12`, the activation was 103% (active). `COC(=O)c1ccc(NC(=O)Nc2ccc(C)cc2)cc1` was tested, and the activation was 101% (active). With `C/C(Cc1ccccc1)=N\NC(=O)CNC(=O)c1ccccc1Cl` the activation was -3%. In the case of `COc1ccc(C(=O)Nc2ccc(-n3nncc3C(C)(C)C)cc2)cc1`, the activation is reported as 1.57%. Molecule `COc1cc(N2C(=O)CC3(CCCC3)CC2=O)cc(OC)c1OC` has an activation of -14.9%. For `C=CCNC(=O)/C=C/c1ccc(C(C)C)cc1`, the activation was 9.4%. In the case of `O=C(O)C1CCN(c2ccc([N+](=O)[O-])cc2[N+](=O)[O-])CC1`, the activation is reported as -10.1%. In the case of `O=C(c1cccc(S(=O)(=O)Nc2ccccc2Cl)c1)N1CCN(C(=O)c2ccco2)CC1`, the activation is reported as 0.65%. Work on `CCC(CC)C(=O)N1CCN(c2cccc(C)c2C)CC1` yielded an activation of -14.7%. In the case of `CCOC(=O)C1(CC2CCCCO2)CCN(Cc2nc(-c3cccs3)oc2C)CC1` (stereo not drawn), the activation is reported as 1.86%. With `CCCOCC(O)CC(CC)C(=O)NNC(=S)Nc1ccccc1` (stereo not drawn) the activation was -8.03%. Molecule `Cc1ccn(-c2cccc(-n3ccc(C)n3)n2)n1` has an activation of -27.2%. For `CC(=O)NC(=S)NNC(=O)c1ccc(Br)cc1`, the activation was -6.38%. With `O=c1c(-c2ccccc2)coc2cc(O)ccc12` the activation was 2.99%. Work on `Cc1nn2c(NCCN(C)C)c3c(nc2c1-c1ccccc1)CCC3` yielded an activation of 22.6%. Molecule `Cc1ccc(NC(=O)/C(=C/c2ccc([N+](=O)[O-])cc2)NC(=O)c2ccccc2)cc1` has an activation of 30.3%. `Cc1ccc(N(CC(=O)Nc2cccc(N(C)S(C)(=O)=O)c2)S(C)(=O)=O)cc1` was tested, and the activation was 25.3%. In the case of `Cc1noc(COc2ccccc2OCC(O)CNC(C)(C)C)n1` (stereo not drawn), the activation is reported as 111% (active). In the case of `COC(=O)c1ccc(NC(=O)CN(c2ccc(C)cc2)S(=O)(=O)c2c(C)n[nH]c2C)cc1`, the activation is reported as 38.8% (active). For `Cc1ccccc1NC(=O)NNC(=O)OC(C)(C)C`, the activation was -4.21%. `CC(C)(C)N(Cc1ccccc1)C(=O)COC(=O)CCc1c[nH]c2ccccc12` showed an activation of -4.21%. Molecule `COc1ccc(NC(=O)c2nc(-n3nc(C)cc3C)ccc2Cl)cc1Cl` has an activation of 9.04%. In the case of `O=C(Nc1ccccc1)Nc1ccc(C(F)(F)F)cn1`, the activation is reported as 5.1%. `CCn1c2ccccc2c2cc(NC(=O)CNC)ccc21` showed an activation of -3.25%. With `COC(=O)c1c(C(=O)OC)c2n(c1C)CCS2` the activation was -0.93%. `N#Cc1ccc(C(=O)Nc2nc(-c3cccs3)c(C(=O)C(F)(F)F)s2)cc1` was tested, and the activation was 45.4% (active). With `OC(COc1cccc2ccccc12)CN1CCN(c2ccccn2)CC1` (stereo not drawn) the activation was 50.8% (active). Molecule `COC(=O)c1cc(S(=O)(=O)N2CCC(C(N)=O)CC2)oc1C` has an activation of -1.47%. `CC(=O)c1sc(NC(=O)c2ccc(C)cc2)nc1C` was tested, and the activation was 5.15%. `O=C(O)C1C2C=CC(O2)C1C(=O)NCCc1cccc(Cl)c1` (stereo not drawn) showed an activation of 1.36%. `CC(NS(=O)(=O)c1ccccc1)c1n[nH]c(=S)n1-c1ccccc1` (stereo not drawn) showed an activation of 30%. In the case of `CCN(CC)CCNC(=O)C1c2ccccc2C(=O)N(C)C1c1cn(C)c2ccccc12` (stereo not drawn), the activation is reported as 10.4%. `CSc1ccccc1C(=O)NCc1ccccc1` gave an activation of 1.48%. For `CC1(C)CC(=O)C=C(N2CCOCC2)C1`, the activation was 11.6%. `O=C1c2cccc3cccc(c23)N1CN1CCN(c2ccccn2)CC1` showed an activation of 11.2%. For `COc1ccc(CCn2ccc(O)c(Cc3ccc(Cl)cc3Cl)c2=O)cc1OC`, the activation was -7.77%. Work on `CS(=O)(=O)n1nc(-c2ccco2)nc1N` yielded an activation of -9.25%. Work on `CCOC(=O)/C(N=Nc1cc(C(=O)O)cc(C(=O)O)c1)=C(\O)CCl` yielded an activation of -8%. Molecule `O=[N+]([O-])c1ccc(N2CCN(CC(O)COc3ccccc3)CC2)cc1` (stereo not drawn) has an activation of 20.4%. Molecule `COc1cc(C(=O)Nc2cc(C(F)(F)F)ccc2N2CCOCC2)ccc1O` has an activation of -20.3%. `COc1ccccc1C(c1nnnn1CC1CCCO1)N1CCN(c2ccccc2)CC1` (stereo not drawn) was tested, and the activation was 12.6%. `Cc1ccc(OCC(O)CN2CCN(CC(O)COc3ccc(C)cc3Cl)CC2)c(Cl)c1` (stereo not drawn) was tested, and the activation was 6.61%. Work on `O=C(c1cc(COc2c(F)cccc2F)on1)N1CCSCC1` yielded an activation of 3.08%. With `CC(=O)O[C@]1(C(C)=O)CC[C@H]2[C@@H]3C=C(C)C4=CC(=O)CC[C@]4(C)[C@H]3CC[C@@]21C` the activation was -14.5% and 5.59%. `Cc1ccccc1OCC(O)CN1CCN(c2ccccn2)CC1` (stereo not drawn) was tested, and the activation was 29.6%. `O=C(CC1SCCNC1=O)Nc1ccc(Cl)c(Cl)c1` (stereo not drawn) was tested, and the activation was 8.97%. `O=C(/C=C/c1cnc2ccccc2n1)NC1CCCCCC1` gave an activation of -3.45%. Molecule `OC(COCc1ccco1)CN1CCN(c2ccccc2)CC1` (stereo not drawn) has an activation of 9.46%. `S=c1[nH]nc(-c2cc(-c3ccccc3)n[nH]2)n1/N=C/c1c2ccccc2cc2ccccc12` showed an activation of 6.62%. In the case of `CC(=O)c1ccc(NC(=O)C2CC(=O)Nc3nc4ccccc4n32)cc1` (stereo not drawn), the activation is reported as 46.6% (active). Work on `O=C(NCCc1csc(-c2ccccc2)n1)c1ccccc1F` yielded an activation of -10.8%. In the case of `CN(C)Cc1c(O)ccc2occ(C(O)c3ccccc3)c12` (stereo not drawn), the activation is reported as 105% (active). Work on `COC(=O)c1sccc1NC(=S)Nc1ccc(C)cc1` yielded an activation of -0.64%. `Clc1ccc(C2=CSC3=Nc4cccc5cccc(c45)N23)cc1` showed an activation of -26.6%. In the case of `COc1ccccc1NC(=O)/C=C/C(=O)O`, the activation is reported as -17.3%. In the case of `CC(O)c1nc2c(c(=O)n(C)c(=O)n2C)n1C` (stereo not drawn), the activation is reported as 11.7%. `Cc1cc(NC(=O)COC(=O)COc2ccc(Cl)cc2C)c([N+](=O)[O-])cc1C` was tested, and the activation was -0.92%. In the case of `O=C(COc1ccc([N+](=O)[O-])cc1)Nc1ccc(N2CCCC2)cc1`, the activation is reported as -4.81%. In the case of `CO/N=C/c1cn(-c2ccc(Cl)cc2)nn1`, the activation is reported as -2.97%. `CCOc1ccc(C2NC(=S)NC3=C2CCc2ccccc23)cc1` (stereo not drawn) gave an activation of 10.5%. With `O=S1(=O)C=C(SCCN2CCCC2)c2ccccc21` the activation was 19%. For `NC(=O)C1(N2CCCCC2)CCN(C(=O)c2ccc(C#Cc3ccccc3)o2)CC1`, the activation was 62.8% (active).
